Screens: PubChem BioAssay, The Scripps Research Institute Molecular Screening Center
M1 PAM parental = nonselective activator or artifact in parental CHO-K1 calcium assay | ATP EC20, Fluo-8 calcium fluorescence; 0% at ATP EC20, 100% at ATP max | 360,000 tested, 0.02% active | activation, % at 3 µM | AID 602247;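 active means activation above the run cutoff, the mean activation of all test compounds plus 3 SD, cut at about 40% in these data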;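 further: peak over basal fluorescence ratio in a 140 s read after ATP addition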
M1 ag parental = nonselective activator or artifact in parental CHO-K1 cells; activation, % at 3 µM; 360,000 tested, 0.48% active; Fluo-8 calcium fluorescence; scaled to maximal ATP response, vehicle zero; in the data active means activation above about 15%;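 further: untransfected CHO-K1 host cells lacking M1 receptor as counterscreen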
M1 PAM = potentiates human M1 receptor response to acetylcholine | activation, % at 3 µM | 360,000 tested, 0.088% active | AID 588819 | P11229 | CHO-K1 hM1, Fluo-8 calcium fluorescence, ACh EC20; 0% = ACh EC20, 100% = maximal ACh; in the data active means activation above about 19%, passing the limit was not always enough
Target sequence (P11229 whole entry, looked up): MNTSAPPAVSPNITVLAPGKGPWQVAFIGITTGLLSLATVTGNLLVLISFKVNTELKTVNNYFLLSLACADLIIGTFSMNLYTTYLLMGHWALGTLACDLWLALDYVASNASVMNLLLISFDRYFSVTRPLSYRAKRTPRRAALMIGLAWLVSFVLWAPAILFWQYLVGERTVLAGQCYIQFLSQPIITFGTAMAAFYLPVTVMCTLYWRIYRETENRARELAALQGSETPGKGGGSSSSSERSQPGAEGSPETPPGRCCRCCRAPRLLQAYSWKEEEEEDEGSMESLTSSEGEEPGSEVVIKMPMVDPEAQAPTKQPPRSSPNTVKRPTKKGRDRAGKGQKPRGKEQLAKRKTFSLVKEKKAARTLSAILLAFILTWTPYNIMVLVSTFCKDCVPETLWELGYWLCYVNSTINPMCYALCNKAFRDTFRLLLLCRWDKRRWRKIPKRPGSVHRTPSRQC
CHRM1 antagonist = blocks human M1 muscarinic receptor | P11229 | CHO-K1 hM1, Fluo-8 calcium fluorescence, ACh EC80 antagonist | inhibition, % at 3 µM | 360,000 tested, 1.3% active | AID 588852;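 active means percent inhibition above its own plate's cutoff, namely the mean of that plate's compound wells plus 3 SD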;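 further: peak over basal fluorescence ratio during 140 s after agonist addition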
M1 ag = human M1 muscarinic receptor agonism; P11229; CHO-K1 hM1, Fluo-8 calcium fluorescence, agonist mode; 0% DMSO, 100% acetylcholine EC100; activation, % at 3 µM; 360,000 tested, 0.33% active; AID 588814;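 active means activation above the run's mean compound activation plus 3 SD, cut at about 16% in these data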;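 further: peak over basal fluorescence ratio within a 140 s kinetic read after compound addition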
CHO-K1 Ca antag = counter-screen for M1 antagonists: effect in parental CHO-K1 cells. ATP-induced calcium, Fluo-8 fluorescence. inhibition, % at 3 µM. 360,000 tested, 0.6% active;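 active means inhibition above a per-plate cutoff, the plate's mean sample inhibition plus 3 SD, cut at about 24% in these data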
Numbers stand for hits; . = inactive; / = not tested or not shown. Sampled rows, rich in hits. Any-hit rate of the full collection: about 2.3%.

SMILES	M1 PAM parental	M1 ag parental	M1 PAM	CHRM1 antagonist	M1 ag	CHO-K1 Ca antag
Cc1c(C(=O)NCc2ccc(Cl)c(Cl)c2)sc(=O)n1Cc1ccc(S(=O)(=O)N(C)C)cc1	.	.	.	.	.	.
CCN1CC(CN(C)Cc2cn(-c3ccc(C)cc3)nc2-c2cccc(C)c2)CC1=O (stereo not drawn)	.	.	.	.	.	.
CCOC(=O)NC(=O)/C(C#N)=C\Nc1sccc1C(=O)OC	.	18	.	.	.	.
O=S(=O)(c1ccc(Cl)c(Cl)c1)c1snnc1-c1ccccc1	.	.	.	75	.	.
Cc1ccc(-c2nc3ncccc3o2)cc1NC(=O)c1cc2ccccc2o1	.	.	.	.	.	.
COc1cccc(C(=O)NC(=S)Nc2ccc(N3CCCC3)cc2)c1	.	.	.	.	.	.
CSc1ccccc1OCc1cc(C(=O)N2CCCC(C)C2)no1 (stereo not drawn)	.	.	.	.	.	.
COc1c(O)cc2c(c1O)[C@@H]1OC(CO)C(O)C(O)[C@H]1OC2=O (stereo partly drawn)	.	.	.	.	.	.
CC(NC(=O)COC(=O)C1CCCCC1)c1ccccc1 (stereo not drawn)	.	.	.	.	.	.
COc1ccc(N2C(=O)CC(N3CCN(S(=O)(=O)c4c(C)cc(C)cc4C)CC3)C2=O)cc1 (stereo not drawn)	.	.	.	.	.	.
CC(C)c1ccccc1NCC(=O)N1CCN(Cc2ccccc2)CC1	.	.	.	.	.	.
O=C(c1cccc(C(F)(F)F)c1)N1CCC(O)(CS(=O)(=O)Cc2ccc(Cl)cc2)CC1	.	.	.	.	.	28.6
CC1CCN(C(=O)CCC(=O)Nc2nnc(C(F)(F)F)s2)CC1	.	.	.	.	.	.
O=C(NCC1CCCO1)C1CCC(=O)N1Cc1ccccc1Cl (stereo not drawn)	.	.	.	.	.	25
O=C(O)c1cccc(-n2sc3ccccc3c2=O)c1	.	.	.	.	.	.
CN(C)CCC1(C2=CCCC2)CC/C(=C/c2ccc(Cl)cc2)C1=O (stereo not drawn)	.	.	.	.	.	.
COc1ccc(C)cc1NC(=O)C(=O)NNC(=O)c1ccco1	.	.	.	.	.	.
CC(C)Cn1c(N)c(C(=O)COC(=O)c2c(O)c(Cl)cc(Cl)c2Cl)c(=O)n(C)c1=O	.	.	28	.	.	.
COc1ccc(CCNC(=O)CCc2ccc(S(=O)(=O)NCC(C)C)cc2)cc1OC	.	.	.	.	.	.
CC(C)(C)c1ccc(OCC(=O)Nc2ccncc2)cc1	.	.	.	.	.	.
C[N+](C)(C)CCCCCC(=O)/C=N/O	.	.	.	.	29.4	.
Cc1cc(NC(=O)CCC(=O)N(CC(=O)NC2CCCC2)Cc2ccccc2Cl)no1	.	.	.	.	.	48
NCC(c1ccccc1Cl)c1c[nH]c2ccccc12 (stereo not drawn)	.	.	.	.	.	.
CCn1c(C)c(C(C)=O)c(N2CCN(C(c3ccccc3)c3ccccc3)CC2)nc1=S	.	.	.	54	.	.
Cc1c(OCC(=O)N(C)C)ccc2c3c(c(=O)oc12)CCCCC3	.	.	.	.	.	25
SMILES	M1 PAM parental	M1 ag parental	M1 PAM	CHRM1 antagonist	M1 ag	CHO-K1 Ca antag
O=C(COC(=O)c1ccc(Br)cc1)Nc1ccccc1Br	.	.	.	.	.	.
C#Cc1cccc(NC(=O)c2ccc3c(c2)C(=O)N(Cc2cccnc2)C3=O)c1	.	.	.	34	.	.
O=C(Nc1nc(-c2ccccc2)cs1)c1ccccc1NS(=O)(=O)c1ccc(F)cc1	.	.	.	42	.	32
Cc1c(C(=O)NCc2ccc3c(c2)OCO3)oc2ccc(S(=O)(=O)N3CCCCC3)cc12	.	.	.	28	.	.
COc1ccccc1N1CCN(C2=Nc3cccc4cccc2c34)CC1	.	.	.	89	.	.
CCN(CC)S(=O)(=O)c1ccc(OC)c(NC(=O)CSc2cc(C)ccc2C)c1	.	.	.	.	.	.
O=C(Nc1cccc(S(=O)(=O)NC2=NCCCCC2)c1)c1ccc(Cl)cc1	.	.	.	.	.	.
COc1cccc(Nc2nc3cc(C)ccc3cc2C)c1	.	.	.	.	.	26
Nc1nc(Nc2ccccc2)sc1C(=O)c1ccccc1	.	.	.	.	16	.
COc1ccc2noc3c2c1C(=O)c1ccccc1-3	.	21.8	.	.	71.6	26.3
N#Cc1ccc(-c2ccc(OCC(=O)Nc3cccnc3)cc2)cc1	.	18	.	.	.	.
Cc1ccc2c(c1)NC(=O)C(CC(=O)NCCCN1CCCC1)O2 (stereo not drawn)	.	.	.	.	.	.
O=C(CC[C@H]1O[C@@H](n2cnc3c(NC(=O)c4ccccc4)ncnc32)[C@H](O)[C@@H]1O)NCC1CCN(Cc2ccccc2)CC1	.	.	.	.	.	24
CCCN1CCC(NC(=O)Nc2ccc([N+](=O)[O-])cc2)CC1	.	.	.	.	.	.
Cn1c(COc2ccccc2O)[n+](C)c2ccccc21	.	.	.	.	.	.
COc1ccc(-n2c(-c3ccc(Cl)cc3)c[n+]3c2CCc2ccccc2-3)cc1	.	.	.	.	.	.
O=C1/C(=C\c2c(NCCOCCO)nc3ccccn3c2=O)SC(=S)N1Cc1ccco1	.	20	.	.	30	.
O=C(c1cccnc1)N1CCN(c2ccc3ccccc3n2)CC1	.	.	.	.	.	.
CCCC#Cc1cnc2c(c1)C(=O)N([C@H](C)CO)C[C@H](C)[C@@H](CN(C)C(=O)CCN1CCCCC1)O2	.	.	.	45.4	.	.
C=C(C)Cn1c(CCCNC(=O)CCC)nc2ccccc21	.	.	.	.	.	.
CSc1cccc(NC(=S)N(CCCN2CCCC2)Cc2cccn2Cc2ccc(Cl)cc2)c1	.	.	.	.	.	.
C[C@H](O)[C@@H]1CN2CCc3c([nH]c4ccccc34)[C@@H]2C[C@@H]1N(C)Cc1cc(Cl)cc(Cl)c1	.	.	.	.	32.7	.
CC(=O)Nc1ccc(CN2C(=O)C(C)(C)ON=C2c2ccc(NC(C)=O)cc2)cc1	.	.	.	.	.	.
Cc1ccc(C(=O)Nc2cc([N+](=O)[O-])ccc2C)cc1	.	.	.	.	.	.
CN1C(=O)/C(=C/c2ccccc2OCc2ccc(F)cc2)N(C)C1=S	.	.	.	100.2	.	.
COc1ccc(S(N)(=O)=O)cc1C(=O)OCCCOC(=O)c1cc(S(N)(=O)=O)ccc1OC	.	.	.	.	.	.
